Results reported in the supplement of paper PMC10849652.
Of roughly 8,800 targets only a part is listed; those with a hit were picked by preference. About 0.5% of all pairs of compound and target were hits. Unmarked numbers belong to inactive results.

Tests used:
Assay in all cases: log2 fold change, soluble protein after heating vs DMSO (PISA); higher = thermal stabilisation; K562 lysate, 10 uM; active = over 0.2 and 3.5 SD of the protein, either way, in both replicates (recomputed)
alvocidib = compound: CN1CC[C@H](c2c(O)cc(O)c3c(=O)cc(-c4ccccc4Cl)oc23)[C@H](O)C1 [alvocidib]
In short: (§1)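 Dounce homogenisation of K562 pellets in PBS pH 7.4 with 1 mM MgCl2 produced a crude extract, used at 1 mg/mL protein. Exposure to 10 μM compound lasted 30 min, and aliquots were then heated for 3 min across 48°C-58°C, pooled and brought to 0.5% NP-40 at 4°C. The supernatant after 21,000xg for 90 min was quantified by TMTpro 16plex LC-MS/MS with channel sums equalised. Duplicate values are given as log-two fold change in thermal stability relative to solvent controls.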

Tubastatin A = compound: CN1CCc2c(c3ccccc3n2Cc2ccc(C(=O)NO)cc2)C1 [Tubastatin A]
In short: as §1

[1] = compound: CNC(=O)C1=CC=CC=C1NC2=NC(=NC=C2Cl)NC3=C(C=C(C=C3)N4CCOCC4)OC
In short: as §1

encorafenib = compound: COC(=O)N[C@@H](C)CNc1nccc(-c2cn(C(C)C)nc2-c2cc(Cl)cc(NS(C)(=O)=O)c2F)n1 [encorafenib]
In short: as §1

[2] = compound: COC(=O)[C@H](CCSC)NC(=O)C1=C(C=C(C=C1)NC[C@H](CS)N)C2=CC=CC=C2
In short: as §1

alisertib = compound: COc1cc(Nc2ncc3c(n2)-c2ccc(Cl)cc2C(c2c(F)cccc2OC)=NC3)ccc1C(=O)O [alisertib]
In short: as §1

[3] = compound: COc1cc2nc(-c3cc(F)ccc3O)nc(N[C@@H]3CNC[C@H]3C(C)(C)O)c2cc1OC
In short: as §1

gefitinib = compound: COc1cc2ncnc(Nc3ccc(F)c(Cl)c3)c2cc1OCCCN1CCOCC1 [gefitinib]
In short: as §1

lapatinib = compound: CS(=O)(=O)CCNCc1ccc(-c2ccc3ncnc(Nc4ccc(OCc5cccc(F)c5)c(Cl)c4)c3c2)o1 [lapatinib]
In short: as §1

pictilisib = compound: CS(=O)(=O)N1CCN(Cc2cc3nc(-c4cccc5[nH]ncc45)nc(N4CCOCC4)c3s2)CC1 [pictilisib]
In short: as §1

crizotinib = compound: C[C@@H](Oc1cc(-c2cnn(C3CCNCC3)c2)cnc1N)c1c(Cl)ccc(F)c1Cl [crizotinib]
In short: as §1

[4] = compound: C[C@H](C1=CC=C(C=C1)C(=O)NC2=C3C=CNC3=NC=C2)N
In short: as §1

gandotinib = compound: Cc1cc(Nc2cc(CN3CCOCC3)c3nc(C)c(Cc4ccc(Cl)cc4F)n3n2)n[nH]1 [gandotinib]
In short: as §1

tozasertib = compound: Cc1cc(Nc2cc(N3CCN(C)CC3)nc(Sc3ccc(NC(=O)C4CC4)cc3)n2)n[nH]1 [tozasertib]
In short: as §1

doramapimod = compound: Cc1ccc(-n2nc(C(C)(C)C)cc2NC(=O)Nc2ccc(OCCN3CCOCC3)c3ccccc23)cc1 [doramapimod]
In short: as §1

bafetinib = compound: Cc1ccc(NC(=O)c2ccc(CN3CC[C@H](N(C)C)C3)c(C(F)(F)F)c2)cc1Nc1nccc(-c2cncnc2)n1 [bafetinib]
In short: as §1

[5] = compound: Cc1cccc(CC(=O)N2CCc3c2ccc(-c2cn(C)c4ncnc(N)c24)c3F)n1
In short: as §1

defactinib = compound: CNC(=O)c1ccc(Nc2ncc(C(F)(F)F)c(NCc3nccnc3N(C)S(C)(=O)=O)n2)cc1 [defactinib]
In short: as §1

[6] = compound: CNc1nc(-c2ccc3c(N)n[nH]c3c2)cc(N2C[C@@H](C(=O)NC3CCCCC3)CC[C@H]2C)n1
In short: as §1

duvelisib = compound: C[C@H](Nc1ncnc2nc[nH]c12)c1cc2cccc(Cl)c2c(=O)n1-c1ccccc1 [duvelisib]
In short: as §1

Chain of UniProt P55210 (P55210 whole entry, looked up): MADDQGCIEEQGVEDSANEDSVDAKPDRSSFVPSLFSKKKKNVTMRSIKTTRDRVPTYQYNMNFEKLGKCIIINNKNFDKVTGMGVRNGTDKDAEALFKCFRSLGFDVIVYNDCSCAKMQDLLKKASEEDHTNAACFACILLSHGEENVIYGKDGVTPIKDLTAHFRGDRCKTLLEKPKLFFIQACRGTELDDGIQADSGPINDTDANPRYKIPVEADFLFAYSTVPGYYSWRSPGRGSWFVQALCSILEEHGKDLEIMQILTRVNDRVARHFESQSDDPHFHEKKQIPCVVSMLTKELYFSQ
Chain of UniProt Q16581 (Q16581 whole entry, looked up): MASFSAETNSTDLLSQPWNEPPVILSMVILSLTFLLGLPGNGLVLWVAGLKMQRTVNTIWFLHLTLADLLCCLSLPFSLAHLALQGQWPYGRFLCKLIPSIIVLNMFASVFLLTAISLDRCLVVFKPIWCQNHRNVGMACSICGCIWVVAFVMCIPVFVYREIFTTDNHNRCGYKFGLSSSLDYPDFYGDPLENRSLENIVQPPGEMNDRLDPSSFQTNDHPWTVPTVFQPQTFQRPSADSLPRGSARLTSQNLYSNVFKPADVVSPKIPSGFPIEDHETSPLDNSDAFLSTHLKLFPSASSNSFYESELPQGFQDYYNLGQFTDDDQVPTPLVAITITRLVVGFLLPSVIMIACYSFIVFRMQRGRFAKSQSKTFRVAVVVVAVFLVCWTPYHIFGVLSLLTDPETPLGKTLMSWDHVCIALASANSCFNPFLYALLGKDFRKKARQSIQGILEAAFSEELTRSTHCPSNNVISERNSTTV
Chain of UniProt O95260 (O95260 whole entry, looked up): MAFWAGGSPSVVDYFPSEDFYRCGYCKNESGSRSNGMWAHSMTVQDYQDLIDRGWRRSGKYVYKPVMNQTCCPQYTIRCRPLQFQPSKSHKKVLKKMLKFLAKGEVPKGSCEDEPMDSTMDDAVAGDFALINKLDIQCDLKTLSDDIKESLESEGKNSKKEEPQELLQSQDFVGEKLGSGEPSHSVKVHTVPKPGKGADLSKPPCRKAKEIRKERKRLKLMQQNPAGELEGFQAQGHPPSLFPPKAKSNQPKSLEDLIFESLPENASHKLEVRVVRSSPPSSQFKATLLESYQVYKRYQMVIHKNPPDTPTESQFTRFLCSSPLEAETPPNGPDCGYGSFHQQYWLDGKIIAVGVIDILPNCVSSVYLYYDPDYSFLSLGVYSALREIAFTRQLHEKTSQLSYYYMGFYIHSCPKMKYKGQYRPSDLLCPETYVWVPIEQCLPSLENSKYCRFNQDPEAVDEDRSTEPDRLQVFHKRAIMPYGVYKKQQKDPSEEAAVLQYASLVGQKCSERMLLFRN
Chain of UniProt O43303 (O43303 whole entry, looked up): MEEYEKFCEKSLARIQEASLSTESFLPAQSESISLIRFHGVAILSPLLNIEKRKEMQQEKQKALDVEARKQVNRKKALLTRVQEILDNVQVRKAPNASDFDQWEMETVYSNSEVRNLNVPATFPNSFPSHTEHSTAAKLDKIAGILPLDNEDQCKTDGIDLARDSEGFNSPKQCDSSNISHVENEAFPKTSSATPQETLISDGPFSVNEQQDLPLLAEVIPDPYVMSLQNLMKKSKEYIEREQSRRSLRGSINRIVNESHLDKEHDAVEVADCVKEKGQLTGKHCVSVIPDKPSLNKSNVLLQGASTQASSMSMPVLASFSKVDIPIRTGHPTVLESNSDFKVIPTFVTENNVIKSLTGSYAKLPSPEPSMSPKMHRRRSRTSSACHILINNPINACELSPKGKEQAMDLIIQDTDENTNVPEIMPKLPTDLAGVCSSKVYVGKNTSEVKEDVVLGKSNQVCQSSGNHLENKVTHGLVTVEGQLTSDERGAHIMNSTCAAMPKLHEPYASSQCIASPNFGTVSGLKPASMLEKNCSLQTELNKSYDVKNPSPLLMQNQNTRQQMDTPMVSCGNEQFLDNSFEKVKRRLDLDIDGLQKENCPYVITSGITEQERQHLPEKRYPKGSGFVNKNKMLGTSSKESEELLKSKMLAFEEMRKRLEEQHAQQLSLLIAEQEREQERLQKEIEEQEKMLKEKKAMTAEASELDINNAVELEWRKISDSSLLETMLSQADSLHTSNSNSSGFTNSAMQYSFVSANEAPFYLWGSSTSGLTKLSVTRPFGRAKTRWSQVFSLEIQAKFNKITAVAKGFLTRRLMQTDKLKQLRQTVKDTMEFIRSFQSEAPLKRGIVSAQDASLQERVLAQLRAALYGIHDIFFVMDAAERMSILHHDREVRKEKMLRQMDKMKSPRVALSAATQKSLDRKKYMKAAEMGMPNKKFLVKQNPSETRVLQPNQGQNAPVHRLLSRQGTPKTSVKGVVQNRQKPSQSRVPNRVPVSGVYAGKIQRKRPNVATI
Chain of UniProt Q9BYV8 (Q9BYV8 whole entry, looked up): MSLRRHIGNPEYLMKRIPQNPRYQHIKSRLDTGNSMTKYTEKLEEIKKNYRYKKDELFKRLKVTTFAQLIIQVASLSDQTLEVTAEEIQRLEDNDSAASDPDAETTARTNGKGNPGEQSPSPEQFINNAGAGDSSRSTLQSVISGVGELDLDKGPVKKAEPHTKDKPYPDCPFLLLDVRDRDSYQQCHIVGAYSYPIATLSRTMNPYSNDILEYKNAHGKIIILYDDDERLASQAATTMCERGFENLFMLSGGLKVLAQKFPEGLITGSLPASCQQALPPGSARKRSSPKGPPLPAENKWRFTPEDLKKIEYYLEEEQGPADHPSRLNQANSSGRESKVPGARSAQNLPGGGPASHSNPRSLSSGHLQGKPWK
Chain of UniProt Q1RMZ1 (Q1RMZ1 whole entry, looked up): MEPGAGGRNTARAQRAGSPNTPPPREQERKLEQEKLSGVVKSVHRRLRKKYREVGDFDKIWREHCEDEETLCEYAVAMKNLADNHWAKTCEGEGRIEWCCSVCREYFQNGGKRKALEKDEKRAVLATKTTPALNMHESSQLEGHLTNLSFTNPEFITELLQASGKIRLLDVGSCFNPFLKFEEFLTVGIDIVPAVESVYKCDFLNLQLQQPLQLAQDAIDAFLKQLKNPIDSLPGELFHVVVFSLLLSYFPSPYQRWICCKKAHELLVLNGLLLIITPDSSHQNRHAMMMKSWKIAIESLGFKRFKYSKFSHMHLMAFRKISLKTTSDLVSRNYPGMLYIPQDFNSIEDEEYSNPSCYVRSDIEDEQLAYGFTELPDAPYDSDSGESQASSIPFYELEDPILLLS
Chain of UniProt P30304 (P30304 whole entry, looked up): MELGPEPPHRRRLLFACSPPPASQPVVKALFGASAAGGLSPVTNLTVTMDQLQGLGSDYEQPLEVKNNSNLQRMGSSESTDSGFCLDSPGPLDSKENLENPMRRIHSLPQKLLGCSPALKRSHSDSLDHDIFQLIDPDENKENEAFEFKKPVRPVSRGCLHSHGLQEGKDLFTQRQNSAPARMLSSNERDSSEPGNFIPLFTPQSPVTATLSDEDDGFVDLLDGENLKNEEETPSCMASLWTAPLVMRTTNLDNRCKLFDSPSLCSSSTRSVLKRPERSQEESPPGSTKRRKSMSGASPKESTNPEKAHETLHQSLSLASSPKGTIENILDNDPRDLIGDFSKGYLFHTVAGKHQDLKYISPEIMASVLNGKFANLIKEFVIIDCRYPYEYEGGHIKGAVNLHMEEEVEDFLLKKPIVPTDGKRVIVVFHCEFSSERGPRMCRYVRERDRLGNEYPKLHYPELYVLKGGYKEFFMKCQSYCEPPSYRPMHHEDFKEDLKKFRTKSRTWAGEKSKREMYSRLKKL
Chain of UniProt Q6TDU7 (Q6TDU7 whole entry, looked up): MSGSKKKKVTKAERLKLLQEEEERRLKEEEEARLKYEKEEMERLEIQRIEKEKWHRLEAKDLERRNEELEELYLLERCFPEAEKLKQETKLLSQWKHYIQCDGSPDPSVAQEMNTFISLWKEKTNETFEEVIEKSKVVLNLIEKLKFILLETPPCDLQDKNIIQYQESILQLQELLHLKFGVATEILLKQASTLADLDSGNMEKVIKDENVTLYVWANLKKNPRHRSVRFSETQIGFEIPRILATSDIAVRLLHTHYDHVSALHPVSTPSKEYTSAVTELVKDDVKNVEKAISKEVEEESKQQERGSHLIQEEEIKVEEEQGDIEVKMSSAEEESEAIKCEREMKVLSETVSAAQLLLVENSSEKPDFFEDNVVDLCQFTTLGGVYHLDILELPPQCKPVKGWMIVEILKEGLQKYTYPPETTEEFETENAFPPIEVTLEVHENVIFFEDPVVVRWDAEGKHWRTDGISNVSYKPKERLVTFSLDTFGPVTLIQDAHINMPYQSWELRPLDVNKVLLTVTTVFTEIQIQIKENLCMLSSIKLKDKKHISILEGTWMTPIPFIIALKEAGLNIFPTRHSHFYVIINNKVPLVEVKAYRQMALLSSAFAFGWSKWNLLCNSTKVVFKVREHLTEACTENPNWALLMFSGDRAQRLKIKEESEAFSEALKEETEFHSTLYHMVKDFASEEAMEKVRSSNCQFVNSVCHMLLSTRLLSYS
Chain of UniProt P0DMB2 (P0DMB2 whole entry, looked up): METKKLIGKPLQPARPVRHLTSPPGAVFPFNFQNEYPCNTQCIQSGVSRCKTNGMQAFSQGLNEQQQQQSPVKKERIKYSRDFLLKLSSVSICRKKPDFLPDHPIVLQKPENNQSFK
Chain of UniProt Q53HL2 (Q53HL2 whole entry, looked up): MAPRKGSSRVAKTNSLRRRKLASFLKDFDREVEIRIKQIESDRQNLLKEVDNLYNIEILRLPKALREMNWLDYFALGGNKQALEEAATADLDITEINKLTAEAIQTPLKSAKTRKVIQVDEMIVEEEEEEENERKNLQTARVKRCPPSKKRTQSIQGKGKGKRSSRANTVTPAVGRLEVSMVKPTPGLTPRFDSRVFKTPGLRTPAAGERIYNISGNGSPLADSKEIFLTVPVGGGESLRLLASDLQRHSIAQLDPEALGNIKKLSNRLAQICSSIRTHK
Chain of UniProt Q6P4H8 (Q6P4H8 whole entry, looked up): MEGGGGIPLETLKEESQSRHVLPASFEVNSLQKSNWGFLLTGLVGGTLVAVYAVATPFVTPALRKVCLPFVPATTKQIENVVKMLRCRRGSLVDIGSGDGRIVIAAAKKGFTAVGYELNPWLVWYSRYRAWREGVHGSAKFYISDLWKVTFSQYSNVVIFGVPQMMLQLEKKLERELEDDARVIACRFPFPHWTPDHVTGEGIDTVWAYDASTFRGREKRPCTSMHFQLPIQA

Target	log2 fold change (alvocidib)	log2 fold change (Tubastatin A)	log2 fold change [1]	log2 fold change (encorafenib)	log2 fold change [2]	log2 fold change (alisertib)	log2 fold change [3]	log2 fold change (gefitinib)	log2 fold change (lapatinib)	log2 fold change (pictilisib)	log2 fold change (crizotinib)	log2 fold change [4]	log2 fold change (gandotinib)	log2 fold change (tozasertib)	log2 fold change (doramapimod)	log2 fold change (bafetinib)	log2 fold change [5]	log2 fold change (defactinib)	log2 fold change [6]	log2 fold change (duvelisib)
CEP295 isoform 3 (UniProt Q9C0D2)	-0.039	-0.099	-0.029	-0.154	0.149	0.018	-0.016	-0.041	-0.038	0.057	0.004	-0.365 (active)	0.058	0.111	0.059	0.031	0.072	–	–	–
BRAF, A0A2R8Y8E0	–	–	–	1.3	0.076	–	–	–	–	–	–	–	–	0.035	–	–	–	-0.029	–	–
ATXN2 (UniProt F8WB06)	–	–	–	–	–	–	–	–	–	–	–	–	–	–	–	–	–	–	-0.09	0.187
BUD13 (UniProt Q9BRD0)	0.033	-0.015	-0.022	0.007	0.004	0.017	–	0.108	–	0.104	-0.044	-0.053	0.045	0.008	0.014	-0.134	0.114	–	0.068	0.08
CDKL5 (UniProt O76039)	1.14 (active)	–	–	-0.038	-0.116	–	0.058	–	-0.207	–	-0.167	-0.128	0.537	0.024	-0.057	–	-0.073	0.55	-0.052	0.073
CCDC130 (UniProt P13994)	–	-0.066	-0.275	-0.015	0.09	–	–	–	–	-0.003	-0.689	–	–	0.055	0.617	-0.119	–	–	–	–
CDCA8 (UniProt Q53HL2)	0.091	–	0.054	0.003	-0.044	0.034	–	0.04	–	0.072	–	0.319	-0.031	-0.047	–	-0.217	-0.128	0.144	-0.061	0.031
CDK16 isoform 2 (UniProt Q00536)	–	0.029	0.05	0.04	-0.024	-0.014	0.008	-0.026	0.046	–	0.063	-0.016	0.533 (active)	–	0.012	-0.007	-0.05	0.285	0.106	0.043
CAPNS1 (UniProt U3KPR7)	–	–	–	–	–	-0.069	0.024	0.165	-0.052	-0.083	–	–	–	–	–	-0.194	–	–	–	–
CAPNS1 (UniProt K7ES78)	–	-0.074	0.001	–	–	–	-0.083	–	0.162	–	0.158	–	–	–	-0.08	–	–	0.035	-0.068	0.17
CANX (UniProt D6RHJ3)	–	–	–	–	–	0.068	0.07	-0.242	-0.017	–	–	–	–	–	–	–	–	0.174	–	–
BICRA (UniProt Q9NZM4)	-0.113	0.335	0.101	–	–	–	0.132	–	-0.099	0.052	-0.059	-0.027	0.171	–	0.014	0.078	0.133	–	0.884 (active)	0.105
C3AR1 (UniProt Q16581)	0.055	–	–	–	–	0.358	–	0.053	–	-0.023	0.02	-0.025	0.043	–	-0.01	0.111	0.099	–	–	–
CAMK2B (UniProt Q13554)	0.318	-0.035	–	-0.045	0.067	0.001	-0.005	0.026	0.024	0.053	–	-0.045	0.072	-0.046	-0.03	0.003	0.055	0.009	-0.069	-0.011
CEP41 (UniProt Q9BYV8)	0.042	–	0.083	0.001	-0.139	0.029	-0.059	0.011	-0.017	0.039	0.062	0.047	0.003	0.086	0.044	-0.067	0.007	0.015	0.073	-0.013
CHD4, A0A2R8Y521	–	-0.117	–	0.046	-0.086	0.133	-0.454	0.167	0.025	–	–	–	–	0.081	–	–	–	–	0.155	0.006
CEP57L1 (UniProt Q8IYX8)	-0.024	-0.143	0.141	0.118	-0.023	-0.003	–	-0.038	–	0.076	0.056	-0.039	-0.022	-0.07	0.05	-0.184	0.073	–	-0.09	-0.004
CENPV (UniProt Q7Z7K6)	-0.15	-0.458	–	0.323	-0.045	-0.205	–	0.789	–	0.02	-0.119	0.089	-0.193	0.094	-0.149	-0.163	-0.36	0.117	–	–
CARHSP1 (UniProt H3BNU9)	-0.027	–	–	–	–	-0.107	-0.003	-0.213	-0.101	-0.186	–	0.16	-0.329	–	–	0	0.341	–	–	–

Target	log2 fold change (alvocidib)	log2 fold change (Tubastatin A)	log2 fold change [1]	log2 fold change (encorafenib)	log2 fold change [2]	log2 fold change (alisertib)	log2 fold change [3]	log2 fold change (gefitinib)	log2 fold change (lapatinib)	log2 fold change (pictilisib)	log2 fold change (crizotinib)	log2 fold change [4]	log2 fold change (gandotinib)	log2 fold change (tozasertib)	log2 fold change (doramapimod)	log2 fold change (bafetinib)	log2 fold change [5]	log2 fold change (defactinib)	log2 fold change [6]	log2 fold change (duvelisib)
CHCHD7 isoform 4 (UniProt Q9BUK0)	-0.097	0.082	–	0.005	-0.003	0.177	0.027	0.118	0.079	0.06	-0.052	-0.382 (active)	0.266	-0.077	0.026	-0.001	0.187	-0.009	-0.141	-0.01
CDC14A isoform 2 (UniProt Q9UNH5)	–	0.272	–	–	–	0.075	0.019	0.078	0.062	–	0.031	–	–	–	0.108	–	–	–	–	–
CCAR2 (UniProt G3V119)	–	–	–	–	–	–	-0.032	–	-0.12	–	–	–	–	–	–	–	–	–	–	–
ATE1 (UniProt O95260)	-0.024	–	–	–	–	–	0.044	–	-0.03	-0.047	-0.068	0.032	-0.019	–	0.043	-0.039	0.009	–	–	–
CCP110 (UniProt O43303)	–	-0.045	-0.115	0.075	0.125	–	–	–	–	-0.085	-0.006	–	–	-0.009	0.009	-0.053	–	0.181	0.008	0.084
C8orf88 (UniProt P0DMB2)	0.072	-0.064	0.07	–	–	–	–	–	–	0.028	0.038	0.054	-0.017	–	-0.004	-0.016	-0.095	–	-0.015	0.058
CDK11A (UniProt Q9UQ88)	0.077	-0.172	-0.011	–	–	-0.023	-0.037	0	0.104	-0.02	0.092	0.049	0.122	–	-0.072	-0.033	-0.093	–	0.023	-0.003
CDAN1 (UniProt H3BPZ6)	–	–	–	–	–	–	–	–	–	–	0.118	–	–	–	0.059	–	–	–	–	–
ATPSCKMT (UniProt Q6P4H8)	–	-0.368 (active)	–	-0.176	0.17	–	–	–	–	-0.113	-0.039	–	–	-0.219	0.022	-0.034	–	–	-0.027	-0.036
CASP7 isoform 3 (UniProt P55210)	–	-0.051	-0.016	0.16	0.379 (active)	-0.058	0.079	0.108	-0.055	0.037	-0.07	–	–	0.049	0.029	-0.054	–	–	-0.059	0.009
CDC25A (UniProt P30304)	–	-0.406 (active)	-0.121	–	–	0.005	0.019	-0.002	-0.016	–	–	–	–	–	0.114	–	–	–	0.035	-0.014
C16orf70 (UniProt Q9BSU1)	–	0.075	0.082	0.04	-0.135	–	0.076	–	-0.002	-0.076	0.058	–	–	0.018	0.116	-0.045	–	0.216	-0.005	-0.013
CEP128 (UniProt Q6ZU80)	-0.294	0.565	–	0.064	0.031	–	–	–	–	-0.123	–	-1.2 (active)	0.331	0.027	–	-0.043	0.297	-0.052	-0.037	-0.022
ATG4D (UniProt Q86TL0)	–	-0.09	–	-0.031	-0.155	–	–	–	–	-0.054	-0.031	–	–	0.099	-0.072	-0.056	–	–	-0.008	0.109
BMT2 (UniProt Q1RMZ1)	-0.004	–	–	–	–	0.025	–	-0.27	–	–	–	0.116	-0.124	–	–	–	-0.056	–	–	–
BRD3 (UniProt Q15059)	-0.059	–	0.105	-0.016	0.018	-0.003	-0.015	-0.15	0.014	0.004	-0.022	-0.333 (active)	0.147	0.048	-0.074	-0.016	0.154	0.017	0.09	0.1
CAD (UniProt H7BZB3)	0.005	–	0.28	0.113	0.059	–	–	–	–	–	–	0.069	0.036	-0.062	–	–	0.057	0.036	–	–
CASC1 (UniProt Q6TDU7)	-0.023	0.317	–	–	–	–	–	–	–	-0.06	–	-0.175	0.058	–	–	0.953	0.095	–	–	–
BAHCC1 (UniProt Q9P281)	-0.569	–	-0.135	0.038	-0.024	0.085	0.076	0.095	-0.117	–	-0.191	-0.956 (active)	0.006	0.052	0.137	–	0.234	-0.208	-0.054	0.002
